Measured values as given in PubChem BioAssay (NCI).
About 79,000 compounds went through this panel and 15% of them were active in at least one assay; those are over-represented in the sample as a whole. A number with no mark means an inactive call. Cut-off read from the data, not from the text of the source: active = growth inhibition above about 70%; inactive = the rest.

test: NCI Yeast Anticancer Drug Screen. Data for the rad50 strain (AID 155);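 note: 0% = growth of vehicle-only cultures of the same strain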; conditions: S. cerevisiae rad50 strain growth inhibition; at 50.0 µM; stronger effect = higher value
Procedure, shortened: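 Readout: growth inhibition relative to vehicle-treated cultures. Compound exposure was carried out in a genetically defined yeast strain deficient in DNA damage repair.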

SMILES	growth inhibition [%]
Cc1[nH]c(=O)nc(N/N=C/c2ccc(Cl)cc2)c1C(=O)Nc1ccc(Cl)cc1	-5.35
O=c1cc(-c2ccccc2)oc2c1ccc1c(O)cccc12	11.1
Cc1cc(N=[N+]=[N-])c2cc3c(cc2n1)OCO3	-32.2
CC(C)CC(NC(=O)OC(C)(C)C)C(=O)O (configuration not stated)	-44.6
CC1=CC(=O)N2CCN=C2S1	-7.05
CC(=O)NC(C)(C)C1CCC(C)CC1 (configuration not stated)	-7.95
CC1=CC(C)(C)N=C2SC(c3ccc(N)cc3)=NN12	25
NCCCc1ccc(C(=O)O)cc1	-23.8
CC(=O)OCC1OC(n2cc(F)c(=O)[nH]c2=O)C(OC(C)=O)C1OC(C)=O (configuration not stated)	28.9
O=c1c(-c2ccccc2)nc2ccccc2n1CC1CCCN2CCCC[C@H]12 (some centres not stated)	3.9
CCN(C(=O)c1ccc([N+](=O)[O-])cc1)C(c1ccccc1)P(=O)(c1ccccc1)c1ccccc1 (configuration not stated)	-12.4
Cc1cccc(-c2c3ccccc3cc3c2ccc2ccccc23)c1	11.9
O=C(Cc1ccc(Cl)cc1)c1ccccc1Cl	2.8
O=C1OC(=O)C2C3C=CC(CC3)C12 (configuration not stated)	-1.35
CCN(CC)Cc1cc(Oc2ccc(O)c(CN(CC)CC)c2)ccc1O	11.1
O=[N+]([O-])/C=C/c1cn(CCCCCn2cc(/C=C/[N+](=O)[O-])c3ccccc32)c2ccccc12	-5.65
CC1CN(N)C(=O)O1 (configuration not stated)	-3.9
